This note sets out measurements from PubChem BioAssay (NCATS).

SMILES strings stand for the structures. “And” between values parts separate entries of the source, which are not always exact repeats. Equal values may be shown once. Unmarked numbers belong to inactive results. Records with an inconclusive call do not appear. The source made the active and inactive calls. The call rests on the fitted dose curve; in most records, active means well fitted curve in the direction sought with a large enough effect; inconclusive means small, poorly fitted or top-dose-only effect, or another doubt; inactive means no such curve, though single readings can be large or run the other way.

The target in the first assay is Hexokinase-4 (Homo sapiens) + Glucokinase regulatory protein (Homo sapiens) (UniProt P35557+Q14397). The assay can be described thus: qHTS assay for inhibitors of recombinant human GCK-GKRP interaction: HTRF assay (AID 743207).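 Further: 0% = DMSO with GCK present and -100% = DMSO wells lacking GCK.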 The conditions noted are these: recombinant GCK-GKRP HTRF binding, 60 min; series mostly up to 57.5 µM. Summed up: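 HTRF read-out (ex 320 nm; 615/665 nm emission) after 60 min RT equilibration of 5 nM GST-GCK, 5 nM FLAG-GKRP, 2 uM S6P, compound and anti-FLAG/anti-GST detection antibodies; signal normalized between DMSO wells with and without GCK.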
Sequence of Hexokinase-4 (Homo sapiens) + Glucokinase regulatory protein (Homo sapiens) (P35557 whole entry, looked up): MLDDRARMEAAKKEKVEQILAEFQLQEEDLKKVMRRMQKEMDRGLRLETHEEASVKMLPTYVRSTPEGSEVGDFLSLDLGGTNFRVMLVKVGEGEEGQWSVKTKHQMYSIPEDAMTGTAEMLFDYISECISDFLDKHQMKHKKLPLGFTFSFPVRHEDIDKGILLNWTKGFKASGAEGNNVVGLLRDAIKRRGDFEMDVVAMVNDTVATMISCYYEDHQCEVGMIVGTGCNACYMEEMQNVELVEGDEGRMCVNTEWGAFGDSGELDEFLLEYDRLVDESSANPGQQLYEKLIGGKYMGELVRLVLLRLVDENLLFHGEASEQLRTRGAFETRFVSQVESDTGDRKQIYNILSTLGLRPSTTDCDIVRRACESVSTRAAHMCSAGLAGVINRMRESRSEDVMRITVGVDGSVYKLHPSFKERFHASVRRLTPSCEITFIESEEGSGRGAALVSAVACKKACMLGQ
Sequence of Hexokinase-4 (Homo sapiens) + Glucokinase regulatory protein (Homo sapiens) (Q14397 whole entry, looked up): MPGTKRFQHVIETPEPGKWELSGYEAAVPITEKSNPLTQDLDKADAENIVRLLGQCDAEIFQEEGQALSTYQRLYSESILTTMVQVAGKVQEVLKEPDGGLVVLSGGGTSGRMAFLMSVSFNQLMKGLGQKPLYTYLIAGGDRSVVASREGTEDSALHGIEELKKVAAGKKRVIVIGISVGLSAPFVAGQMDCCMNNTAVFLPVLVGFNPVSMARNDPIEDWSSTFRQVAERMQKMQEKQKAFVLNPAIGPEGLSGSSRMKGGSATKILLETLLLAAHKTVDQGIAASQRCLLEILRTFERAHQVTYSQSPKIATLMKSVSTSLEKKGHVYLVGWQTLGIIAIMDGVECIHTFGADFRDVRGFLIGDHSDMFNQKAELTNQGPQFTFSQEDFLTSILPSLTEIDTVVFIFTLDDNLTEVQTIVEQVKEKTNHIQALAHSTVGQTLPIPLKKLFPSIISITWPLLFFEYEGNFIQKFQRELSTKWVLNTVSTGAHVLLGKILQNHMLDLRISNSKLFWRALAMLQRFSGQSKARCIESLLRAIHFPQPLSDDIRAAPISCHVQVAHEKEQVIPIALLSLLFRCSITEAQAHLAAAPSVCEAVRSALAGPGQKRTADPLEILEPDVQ
(In general: qHTS replaces the single test concentration by a dilution series.)
On to `CN1C(=O)CCS(=O)(=O)C1c1ccc(Cl)cc1` (stereo not drawn), for which the outcome was inactive.
Still for that read-out and setting: then `CCC1(c2ccc(N)cc2)CCC(=O)NC1=O` (stereo not drawn), with “inactive”.
On the same count and under the same terms, to `O=c1[nH]oc2c1CCNC2` belongs “inactive”.
Still for that read-out and setting: to `O=C(O)CCCc1ccc(N(CCCl)CCCl)cc1` belongs “inactive”; to `COc1ccc2c(c1OC)C(=O)O[C@H]2[C@@H]1c2cc3c(cc2CCN1C)OCO3`, “inactive”; to `C=C(C)[C@H]1CN[C@H](C(=O)O)[C@H]1CC(=O)O`, “inactive”.
For `CC(C)(C)NCC(O)c1ccccc1Cl` (stereo not drawn), the result was inactive.
The same measure, in the same setting: then `O=P1(N(CCCl)CCCl)NCCCO1` (stereo not drawn), with “inactive”; and `O=C(CCCN1CCC2(CC1)C(=O)NCN2c1ccccc1)c1ccc(F)cc1`, with “inactive”; and `Cc1ncsc1CCCl`, with “inactive”.
Still for that read-out and setting: to `CC(C)c1cccc(C(C)C)c1O` belongs “inactive”; to `CCCCC/C=C\C/C=C\C/C=C\C/C=C\CCCC(=O)NCC(=O)O`, “inactive”.
As to `NCCc1ccc(O)cc1`, the result was inactive.
On the same count and under the same terms, to `CC(NC(C)(C)C)C(=O)c1cccc(Cl)c1` (stereo not drawn) belongs “inactive”; to `CC(C)N(CCC(C(N)=O)(c1ccccc1)c1ccccn1)C(C)C` (stereo not drawn), “inactive”.

Test system in the next assay: not listed separately
The assay can be described thus: qHTS Assay for Identifying Gametocytocidal Compounds (AID 743244). Further: potency means the concentration at half of the fitted maximal effect.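 On max response: on the % scale 0 is the no-effect control and ±100 the full control effect; actives lower the fluorescent signal which means gametocytes are killed.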 The conditions noted are these: P. falciparum 3D7 stage III-V gametocytes, alamarBlue, 72 h; max response: hits give low values. The gist of the method:
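Stage III-V P. falciparum 3D7 gametocytes, 20,000 per well, were exposed to compounds for 72 h at 37C, 5% CO2. AlamarBlue was then added for 24 h and viability was read as fluorescence at Ex 525/Em 598 nm.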
In the case of `CC1(C)C(C=C(Cl)Cl)C1C(=O)OC(C#N)c1cccc(Oc2ccccc2)c1` (stereo not drawn), the max response is -13.8%.
On the same count and under the same terms, then `CN1C(=O)CCS(=O)(=O)C1c1ccc(Cl)cc1` (stereo not drawn), with -2.23% and 6.27%; and `CCOC(=O)CC(SP(=S)(OC)OC)C(=O)OCC` (stereo not drawn), with 7.01% and -6.6%.
As for `C[C@]12CCC(=O)C=C1CC[C@@H]1[C@@H]2CC[C@@]2(C)[C@H]1CC[C@]2(C)O`, the max response is -12% and -18.1%.
As to `CCC1(c2ccc(N)cc2)CCC(=O)NC1=O` (stereo not drawn), the max response is 3.2% and 30.1%.
The same measure, in the same setting: then `O=c1[nH]oc2c1CCNC2`, with 1.24% and 27.1%.
`COc1cc(OC)c(OC)cc1C=O`: the max response is 4.65%.
On the same count and under the same terms, to `C[C@]1(O)CC[C@H]2[C@@H]3CCC4=CC(=O)CC[C@]4(C)[C@@]3(F)[C@@H](O)C[C@@]21C` belongs 8.13%; to `O=C(O)CCCc1ccc(N(CCCl)CCCl)cc1`, -1.81% and 3.48%; to `CC(=O)N1CCN(c2ccc(OC[C@H]3CO[C@](Cn4ccnc4)(c4ccc(Cl)cc4Cl)O3)cc2)CC1`, 0.452%.
Same read-out and setting: then `CC(C)NC(C)C`, with 15.3%; and `COc1ccc2c(c1OC)C(=O)O[C@H]2[C@@H]1c2cc3c(cc2CCN1C)OCO3`, with 10.8% and 14.8%.
Still for that read-out and setting: then `C=C(C)[C@H]1CN[C@H](C(=O)O)[C@H]1CC(=O)O`, with 5.55% and 38.6%.
With `COP(=S)(OC)SCN1C(=O)c2ccccc2C1=O`, the max response was -4.68%.
Consider `CC(C)(C)NCC(O)c1ccccc1Cl` (stereo not drawn), for which the max response is -5.65% and 5.12%.
As for `O=P1(N(CCCl)CCCl)NCCCO1` (stereo not drawn), the max response is -0.339% and 12.3%.
On to `O=C(CCCN1CCC2(CC1)C(=O)NCN2c1ccccc1)c1ccc(F)cc1`, for which the max response is -9.38% and 8.83%.
Regarding `Nc1ccccc1`, the max response is -6%.
As for `Oc1ccc(Cl)cc1`, the max response is -8.53%.
The same measure, in the same setting: then `Cc1ncsc1CCCl`, with 5.08% and 26.9%.
Still for that read-out and setting: then `CC(C)c1cccc(C(C)C)c1O`, with -8.91% and 15.4%.
Take `CN1C[C@H](C(=O)N[C@]2(C)O[C@@]3(O)[C@@H]4CCCN4C(=O)[C@H](Cc4ccccc4)N3C2=O)C=C2c3cccc4[nH]cc(c34)C[C@H]21`: the Potency is 8.91 µM (active).
In the case of `CCCCC/C=C\C/C=C\C/C=C\C/C=C\CCCC(=O)NCC(=O)O`, the max response is -2.03% and 7.82%.
The same measure, in the same setting: then `CCC(C)(C)c1ccc(O)cc1`, with 15.1%.
Turning to `NCCc1ccc(O)cc1`, the max response was -2.18% and 16.8%.
Consider `CC(NC(C)(C)C)C(=O)c1cccc(Cl)c1` (stereo not drawn), for which the max response was -0.241% and 10.5%.
Still for that read-out and setting: then `COC(=O)C(c1ccccc1)C1CCCCN1` (stereo not drawn), with -2.03%.
Take `Nc1ccccc1C(=O)O`: the max response was 3.13%.
Turning to `C[C@]12CCC(=O)C=C1CC[C@@H]1[C@@H]2CC[C@]2(C)C(=O)CC[C@@H]12`, the max response is 5.73%.
Take `CCCC(C)(COC(N)=O)COC(N)=O`: the max response is -2.61%.
On the same count and under the same terms, then `O=C1c2ccccc2C(=O)C1C(=O)C(c1ccccc1)c1ccccc1`, with 4.31%; and `CC(C)N(CCC(C(N)=O)(c1ccccc1)c1ccccn1)C(C)C` (stereo not drawn), with 11.9% and -6.08% and 19.7%; and `COP(=S)(OC)Oc1ccc(SC)c(C)c1`, with -2.21%.
